# Experimental data published in the supplement of paper PMC4466140.
# What was measured:
# Assay in all cases: SPOT peptide array binding signal intensity (averaged, normalized) (arbitrary units (background-subtracted, floor 0; scale differs between SH3 domains)); higher = stronger binding of the SH3 domain to the peptide
# AgAbp1 = target: AgAbp1
# How it was run: (§1)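 GST-fused SH3 domains from four yeast species were expressed in E. coli BL21(DE3), purified on glutathione Sepharose and incubated at 10 μg/ml overnight at 4°C in TBS-based blocking buffer on cellulose membranes carrying synthetic 15-mer peptides, with cysteines replaced by serines. Bound protein was detected with anti-GST antibody, an HRP anti-mouse secondary and luminol, then imaged and quantified with Genespotter. Binding signal is the normalized, background-subtracted spot intensity averaged over replicates, in arbitrary units that differ between domains.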
# AgBbc1 = target: AgBbc1
# How it was run: as §1
# AgBem1-D1 = target: AgBem1-D1
# How it was run: as §1
# AgBzz1-D1 = target: AgBzz1-D1
# How it was run: as §1
# AgBzz1-D2 = target: AgBzz1-D2
# How it was run: as §1
# AgCyk3 = target: AgCyk3
# How it was run: as §1
# AgFus1 = target: AgFus1
# How it was run: as §1
# AgHof1 = target: AgHof1
# How it was run: as §1
# AgHse1 = target: AgHse1
# How it was run: as §1
# AgLsb1 = target: AgLsb1
# How it was run: as §1
# AgLsb4 = target: AgLsb4
# How it was run: as §1
# AgMyo5 = target: AgMyo5
# How it was run: as §1
# AgNbp2 = target: AgNbp2
# How it was run: as §1
# AgRvs167 = target: AgRvs167
# How it was run: as §1
# AgSho1 = target: AgSho1
# How it was run: as §1
# AgSla1-D1-D2 = target: AgSla1-D1-D2
# How it was run: as §1
# AgSla1-D3 = target: AgSla1-D3
# How it was run: as §1
# CaAbp1-D1 = target: CaAbp1-D1
# How it was run: as §1
# CaAbp1-D2 = target: CaAbp1-D2
# How it was run: as §1
# CaBbc1 = target: CaBbc1
# How it was run: as §1
# CaBem1-D1 = target: CaBem1-D1
# How it was run: as §1
# CaBzz1-D1 = target: CaBzz1-D1
# How it was run: as §1
# CaBzz1-D2 = target: CaBzz1-D2
# How it was run: as §1
# CaCyk3 = target: CaCyk3
# How it was run: as §1
# CaFus1 = target: CaFus1
# How it was run: as §1
# CaHof1 = target: CaHof1
# How it was run: as §1
# CaHse1 = target: CaHse1
# How it was run: as §1
# CaLsb1 = target: CaLsb1
# How it was run: as §1
# CaLsb4 = target: CaLsb4
# How it was run: as §1
# CaMyo5 = target: CaMyo5
# How it was run: as §1
# CaNbp2 = target: CaNbp2
# How it was run: as §1
# CaRvs167 = target: CaRvs167
# How it was run: as §1
# CaRvs167-3 = target: CaRvs167-3
# How it was run: as §1
# CaSho1 = target: CaSho1
# How it was run: as §1
# CaSla1-D1-D2 = target: CaSla1-D1-D2
# How it was run: as §1
# CaSla1-D3 = target: CaSla1-D3
# How it was run: as §1
# ScAbp1 = target: ScAbp1
# How it was run: as §1
# ScBbc1 = target: ScBbc1
# How it was run: as §1
# ScBem1-D1 = target: ScBem1-D1
# How it was run: as §1
# ScBzz1-D1 = target: ScBzz1-D1
# How it was run: as §1
# ScBzz1-D2 = target: ScBzz1-D2
# How it was run: as §1
# ScCyk3 = target: ScCyk3
# How it was run: as §1
# ScFus1 = target: ScFus1
# How it was run: as §1
# ScHof1 = target: ScHof1
# How it was run: as §1
# ScHse1 = target: ScHse1
# How it was run: as §1
# ScLsb1 = target: ScLsb1
# How it was run: as §1
# ScLsb2 = target: ScLsb2
# How it was run: as §1
# ScLsb3 = target: ScLsb3
# How it was run: as §1
# ScLsb4 = target: ScLsb4
# How it was run: as §1
# ScMyo3 = target: ScMyo3
# How it was run: as §1
# ScMyo5 = target: ScMyo5
# How it was run: as §1
# ScNbp2 = target: ScNbp2
# How it was run: as §1
# ScPex13 = target: ScPex13
# How it was run: as §1
# ScRvs167 = target: ScRvs167
# How it was run: as §1
# ScSho1 = target: ScSho1
# How it was run: as §1
# ScSla1-D1-D2 = target: ScSla1-D1-D2
# How it was run: as §1
# ScSla1-D3 = target: ScSla1-D3
# How it was run: as §1
# SpAbp1-D1 = target: SpAbp1-D1
# How it was run: as §1
# SpBbc1 = target: SpBbc1
# How it was run: as §1
# SpBzz1-D1 = target: SpBzz1-D1
# How it was run: as §1
# SpBzz1-D2 = target: SpBzz1-D2
# How it was run: as §1
# SpCyk3 = target: SpCyk3
# How it was run: as §1
# SpHof1 = target: SpHof1
# How it was run: as §1
# SpHof1-2 = target: SpHof1-2
# How it was run: as §1
# SpHof1-3 = target: SpHof1-3
# How it was run: as §1
# SpHse1 = target: SpHse1
# How it was run: as §1
# SpLsb1 = target: SpLsb1
# How it was run: as §1
# SpLsb4 = target: SpLsb4
# How it was run: as §1
# SpMyo1 = target: SpMyo1
# How it was run: as §1
# SpNbp2 = target: SpNbp2
# How it was run: as §1
# SpPex13 = target: SpPex13
# How it was run: as §1
# SpRvs167 = target: SpRvs167
# How it was run: as §1
# SpSla1-D1-D2 = target: SpSla1-D1-D2
# How it was run: as §1
# SpSla1-D3 = target: SpSla1-D3
# How it was run: as §1
binder,measurement,setting,value
NFLRLLIGLPSQNEL,SPOT peptide array binding signal intensity,AgAbp1,≤ 0
same,SPOT peptide array binding signal intensity,AgBbc1,4.25
same,SPOT peptide array binding signal intensity,AgBem1-D1,132
same,SPOT peptide array binding signal intensity,AgBzz1-D1,17.5
same,SPOT peptide array binding signal intensity,AgBzz1-D2,6.5
same,SPOT peptide array binding signal intensity,AgCyk3,3.5
same,SPOT peptide array binding signal intensity,AgFus1,950
same,SPOT peptide array binding signal intensity,AgHof1,31.5
same,SPOT peptide array binding signal intensity,AgHse1,2760
same,SPOT peptide array binding signal intensity,AgLsb1,≤ 0
same,SPOT peptide array binding signal intensity,AgLsb4,248
same,SPOT peptide array binding signal intensity,AgMyo5,2.75
same,SPOT peptide array binding signal intensity,AgNbp2,39
same,SPOT peptide array binding signal intensity,AgRvs167,2
same,SPOT peptide array binding signal intensity,AgSho1,263
same,SPOT peptide array binding signal intensity,AgSla1-D1-D2,50
same,SPOT peptide array binding signal intensity,AgSla1-D3,4.5
same,SPOT peptide array binding signal intensity,CaAbp1-D1,≤ 0
same,SPOT peptide array binding signal intensity,CaAbp1-D2,≤ 0
same,SPOT peptide array binding signal intensity,CaBbc1,≤ 0
same,SPOT peptide array binding signal intensity,CaBem1-D1,≤ 0
same,SPOT peptide array binding signal intensity,CaBzz1-D1,39
same,SPOT peptide array binding signal intensity,CaBzz1-D2,37
same,SPOT peptide array binding signal intensity,CaCyk3,4
same,SPOT peptide array binding signal intensity,CaFus1,2560
same,SPOT peptide array binding signal intensity,CaHof1,1.5
same,SPOT peptide array binding signal intensity,CaHse1,156
same,SPOT peptide array binding signal intensity,CaLsb1,2.5
same,SPOT peptide array binding signal intensity,CaLsb4,3
same,SPOT peptide array binding signal intensity,CaMyo5,8.25
same,SPOT peptide array binding signal intensity,CaNbp2,259
same,SPOT peptide array binding signal intensity,CaRvs167,72
same,SPOT peptide array binding signal intensity,CaRvs167-3,143
same,SPOT peptide array binding signal intensity,CaSho1,731
same,SPOT peptide array binding signal intensity,CaSla1-D1-D2,≤ 0
same,SPOT peptide array binding signal intensity,CaSla1-D3,41.2
same,SPOT peptide array binding signal intensity,ScAbp1,≤ 0
same,SPOT peptide array binding signal intensity,ScBbc1,0.5
same,SPOT peptide array binding signal intensity,ScBem1-D1,18
same,SPOT peptide array binding signal intensity,ScBzz1-D1,19
same,SPOT peptide array binding signal intensity,ScBzz1-D2,21
same,SPOT peptide array binding signal intensity,ScCyk3,101
same,SPOT peptide array binding signal intensity,ScFus1,1020
same,SPOT peptide array binding signal intensity,ScHof1,1.5
same,SPOT peptide array binding signal intensity,ScHse1,2880
same,SPOT peptide array binding signal intensity,ScLsb1,0.75
same,SPOT peptide array binding signal intensity,ScLsb2,≤ 0
same,SPOT peptide array binding signal intensity,ScLsb3,276
same,SPOT peptide array binding signal intensity,ScLsb4,≤ 0
same,SPOT peptide array binding signal intensity,ScMyo3,4
same,SPOT peptide array binding signal intensity,ScMyo5,≤ 0
same,SPOT peptide array binding signal intensity,ScNbp2,53
same,SPOT peptide array binding signal intensity,ScPex13,≤ 0
same,SPOT peptide array binding signal intensity,ScRvs167,11.7
same,SPOT peptide array binding signal intensity,ScSho1,1160
same,SPOT peptide array binding signal intensity,ScSla1-D1-D2,≤ 0
same,SPOT peptide array binding signal intensity,ScSla1-D3,8.5
same,SPOT peptide array binding signal intensity,SpAbp1-D1,1
same,SPOT peptide array binding signal intensity,SpBbc1,3.75
same,SPOT peptide array binding signal intensity,SpBzz1-D1,22
same,SPOT peptide array binding signal intensity,SpBzz1-D2,≤ 0
same,SPOT peptide array binding signal intensity,SpCyk3,7
same,SPOT peptide array binding signal intensity,SpHof1,121
same,SPOT peptide array binding signal intensity,SpHof1-2,31.5
same,SPOT peptide array binding signal intensity,SpHof1-3,443
same,SPOT peptide array binding signal intensity,SpHse1,3340
same,SPOT peptide array binding signal intensity,SpLsb1,≤ 0
same,SPOT peptide array binding signal intensity,SpLsb4,≤ 0
same,SPOT peptide array binding signal intensity,SpMyo1,0.5
same,SPOT peptide array binding signal intensity,SpNbp2,52.5
same,SPOT peptide array binding signal intensity,SpPex13,52
same,SPOT peptide array binding signal intensity,SpRvs167,9.83
same,SPOT peptide array binding signal intensity,SpSla1-D1-D2,4
same,SPOT peptide array binding signal intensity,SpSla1-D3,8
